Source: PubChem (Broad Institute)
IDE exosite FP: exo-site inhibitors of human insulin-degrading enzyme. purified IDE, FL-6b probe fluorescence polarization; active compounds read low. AID 1259349. P14735. z-score at 20 µM. 17,000 tested, 6.3% active;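 active = z-score of -3 or lower, meaning strong loss of probe binding signal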;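 note: His-tagged human IDE residues 42-1019 made in E. coli with 30 nM FL-6b probe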
Target sequence (P14735 42-1019 limits assumed): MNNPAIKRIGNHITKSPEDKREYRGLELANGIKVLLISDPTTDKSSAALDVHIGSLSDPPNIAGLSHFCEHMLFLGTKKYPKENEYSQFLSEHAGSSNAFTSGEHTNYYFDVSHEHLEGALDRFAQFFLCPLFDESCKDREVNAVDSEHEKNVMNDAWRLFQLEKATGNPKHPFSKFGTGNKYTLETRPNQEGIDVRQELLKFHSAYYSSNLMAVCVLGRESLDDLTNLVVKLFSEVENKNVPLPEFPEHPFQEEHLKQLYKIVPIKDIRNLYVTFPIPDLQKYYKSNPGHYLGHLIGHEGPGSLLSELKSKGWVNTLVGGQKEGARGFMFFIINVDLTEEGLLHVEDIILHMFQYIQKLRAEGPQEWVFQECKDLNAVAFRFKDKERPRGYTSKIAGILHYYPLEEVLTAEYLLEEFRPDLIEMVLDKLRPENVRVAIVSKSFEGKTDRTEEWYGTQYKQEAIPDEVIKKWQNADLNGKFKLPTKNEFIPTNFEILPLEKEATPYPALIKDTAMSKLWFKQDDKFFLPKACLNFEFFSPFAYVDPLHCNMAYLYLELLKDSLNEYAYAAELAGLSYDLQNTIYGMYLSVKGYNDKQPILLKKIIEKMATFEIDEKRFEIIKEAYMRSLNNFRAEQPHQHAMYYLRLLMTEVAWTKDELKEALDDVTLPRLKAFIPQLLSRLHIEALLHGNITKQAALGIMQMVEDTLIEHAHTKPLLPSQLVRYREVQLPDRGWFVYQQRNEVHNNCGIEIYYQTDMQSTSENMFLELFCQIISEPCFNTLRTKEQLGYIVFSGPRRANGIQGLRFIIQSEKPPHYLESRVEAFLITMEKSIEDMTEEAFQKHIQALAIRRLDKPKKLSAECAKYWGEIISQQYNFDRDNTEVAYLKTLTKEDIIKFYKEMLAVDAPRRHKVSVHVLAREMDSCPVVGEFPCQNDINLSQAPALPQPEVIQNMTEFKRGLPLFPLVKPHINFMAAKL
* hit, by the source's call; ! = a repeat was not active. The full list was thinned out, with hits kept by preference.

`O=C(Cc1ccccn1)N1CC(=O)N2[C@H](CO)[C@@H](c3ccc(C#CCC4CCCC4)cc3)[C@@H]2C1` gave IDE exosite FP 1.4.
COCC(=O)N1CCCCN2[C@H](C1)[C@H](c1ccc(-c3ccc(C)cc3)cc1)[C@@H]2CO was read as IDE exosite FP 1.1.
Screening O=C(c1cccnc1)N1CC(=O)N2[C@H](CO)[C@H](c3ccc(C#CCC4CCCC4)cc3)[C@@H]2C1 returned IDE exosite FP 3.4.
C[C@@H]1CN([C@@H](C)CO)C(=O)c2cc(/C=C/c3ccccc3)cnc2O[C@@H]1CN(C)S(=O)(=O)c1ccccc1F was read as IDE exosite FP -4*.
For Cc1noc(C)c1S(=O)(=O)Nc1ccc2c(c1)CC(=O)N([C@H](C)CO)C[C@H](C)[C@H](CN(C)Cc1ccc(Oc3ccccc3)cc1)O2 the results were IDE exosite FP 0.079.
For COc1ccc2c3c(n(C)c2c1)[C@@H](CO)NCC31CN(C(=O)Nc2ccccc2F)C1 the results were IDE exosite FP 1.4.
For COc1cccc(C#Cc2ccc([C@H]3[C@@H](CO)N4C(=O)CN(C(=O)c5ccccc5)C[C@@H]34)cc2)c1 the results were IDE exosite FP 0.74.
COc1ccccc1-c1ccc([C@H]2[C@H]3CN(S(=O)(=O)c4cn(C)cn4)CCCCN3[C@H]2CO)cc1 was read as IDE exosite FP 0.56.
`CC(C)CC#Cc1ccc([C@H]2[C@H](CO)N3C(=O)CN(C(=O)NC4CCCCC4)C[C@@H]23)cc1` gave IDE exosite FP 0.26.
Screening Cc1ccc(-c2ccc([C@H]3[C@H](CO)N4C(=O)CN(C(=O)Nc5cccc(F)c5)C[C@@H]34)cc2)cc1 returned IDE exosite FP 2.4.
For COc1cc(CN2CC3(CCN(C(=O)Nc4c(C)noc4C)CC3)c3c(n(C)c4cc(OC)ccc34)[C@H]2CO)cc(OC)c1 the results were IDE exosite FP -3.4*.
For COCC(=O)N1CCCCN2[C@H](CO)[C@@H](c3ccc(C#Cc4ccccc4)cc3)[C@@H]2C1 the results were IDE exosite FP -8.5*.
For CC[C@H]1C/C=C\C[C@@H](c2ccc(OC)cc2OC)NC(=O)[C@H](C)CC(=O)N1 the results were IDE exosite FP 0.93.
C/C=C/c1ccccc1[C@H]1[C@@H](C#N)N(C(=O)CN2CCOCC2)[C@@H]1CO was read as IDE exosite FP 0.21.
Screening O=C(Cc1ccccn1)N1CC(=O)N2[C@H](CO)[C@@H](c3ccc(C#CC4CC4)cc3)[C@H]2C1 returned IDE exosite FP 3.5.
For CCCC#Cc1ccc([C@H]2[C@@H](CO)N(C(C)=O)[C@@H]2CNC(=O)C2CC2)cc1 the results were IDE exosite FP -0.67.
For O=C(NC1CCCC1)N1CC(=O)N2[C@H](C1)[C@@H](c1ccc(/C=C/c3ccccc3)cc1)[C@@H]2CO the results were IDE exosite FP 0.84.
For CCCNC(=O)N1CC(=O)N2[C@@H](CO)[C@H](c3ccc(-c4ccc(F)cc4)cc3)[C@@H]2C1 the results were IDE exosite FP -2.7.
Screening O=C(C1CCOCC1)N1CC(=O)N2[C@@H](CO)[C@@H](c3ccc(C#CCc4ccccc4)cc3)[C@@H]2C1 returned IDE exosite FP -1.1.
For Cc1cccc(-c2ccc([C@H]3[C@H]4CN(S(=O)(=O)c5ccccc5F)CCCCN4[C@H]3CO)cc2)c1 the results were IDE exosite FP -1.6.
`COc1cccc(C#Cc2ccc([C@H]3[C@H]4CN(C(=O)c5ccncc5)CC(=O)N4[C@H]3CO)cc2)c1` gave IDE exosite FP -1.6.
O=C(c1ccc(F)cc1)N1CC(=O)N2[C@H](CO)[C@@H](c3ccc(C#CC4CCCCC4)cc3)[C@H]2C1 was read as IDE exosite FP 4.1.
For OC[C@@H]1[C@H](c2ccc(-c3ccc(F)cc3)cc2)[C@@H]2CN(Cc3ccncc3)CCCCN12 the results were IDE exosite FP 4.4.
Screening O=C(c1ccccc1)N1CC(=O)N2[C@H](C1)[C@H](c1ccc(/C=C/c3ccccc3)cc1)[C@@H]2CO returned IDE exosite FP -2.2.
O=C(CC1CC1)N1CC(=O)N2[C@@H](CO)[C@@H](c3ccc(-c4cccnc4)cc3)[C@@H]2C1 was read as IDE exosite FP -1.4.
`O=C(Nc1cccc(F)c1)N1CC(=O)N2[C@H](CO)[C@H](c3ccc(-c4ccc(F)cc4)cc3)[C@@H]2C1` gave IDE exosite FP 2.4.
`C[C@@H]1CN([C@@H](C)CO)C(=O)c2cc(NC(=O)C3CC3)ccc2O[C@@H]1CN(C)S(=O)(=O)c1ccccc1` gave IDE exosite FP 0.11.
For O=C(c1ccncc1)N1CC(=O)N2[C@H](CO)[C@@H](c3ccc(/C=C/c4ccccc4)cc3)[C@@H]2C1 the results were IDE exosite FP -1.
`CCC(=O)N1CCCCN2[C@H](CO)[C@@H](c3ccc(-c4ccc(F)cc4)cc3)[C@@H]2C1` gave IDE exosite FP 3.2.
`COc1ccccc1NC(=O)N1CCCCN2[C@H](C1)[C@H](c1ccc(-c3ccc(C)cc3)cc1)[C@@H]2CO` gave IDE exosite FP 1.2.
`CC(C)NC[C@@H]1[C@@H](c2ccc(C3=CCCCC3)cc2)[C@@H](CO)N1C(=O)CC1CC1` gave IDE exosite FP 0.15.
For O=C(Cc1cccnc1)N1CC(=O)N2[C@@H](CO)[C@H](c3ccc(C4=CCCC4)cc3)[C@@H]2C1 the results were IDE exosite FP 1.
`CC(C)CC#Cc1ccc([C@H]2[C@H]3CN(C(=O)c4ccc5c(c4)OCO5)CC(=O)N3[C@H]2CO)cc1` gave IDE exosite FP 1.8.
For COc1cccc(S(=O)(=O)N2CC[C@@H]3[C@@H](CO)Nc4ccc(C#Cc5cccnc5)cc4[C@@H]32)c1 the results were IDE exosite FP 1.7.
O=C(Cc1ccccc1)N1CC(=O)N2[C@H](C1)[C@@H](c1ccc(-c3ccccc3)cc1)[C@@H]2CO was read as IDE exosite FP -2.1.
O=C(C1CC1)N1CC(=O)N2[C@H](C1)[C@H](c1ccc(C#CCc3ccccc3)cc1)[C@@H]2CO was read as IDE exosite FP -4.6*.
O=C(NC[C@H]1N[C@H](CO)[C@@H]1c1ccc(C2=CCCC2)cc1)C1CC1 was read as IDE exosite FP 1.3.
`O=C(CN1CCOCC1)N1CC(=O)N2[C@H](CO)[C@@H](c3ccc(-c4ccccc4)cc3)[C@H]2C1` gave IDE exosite FP 3.1.
O=C(CN1CCOCC1)N1CCCCN2[C@H](C1)[C@@H](c1ccc(C#Cc3ccccc3F)cc1)[C@@H]2CO was read as IDE exosite FP -5*.
For CCCC#Cc1ccc([C@H]2[C@H](CO)N3CCCCN(S(=O)(=O)c4ccccc4F)C[C@@H]23)cc1 the results were IDE exosite FP 0.098.
N#C[C@@H]1[C@H](c2ccc(C#Cc3ccccc3F)cc2)[C@@H](CO)N1C(=O)c1cccnc1 was read as IDE exosite FP -4*.
`COc1cccc(NC(=O)N[C@@H]2C=C[C@@H](CC(=O)NCc3ccncn3)O[C@@H]2CO)c1` gave IDE exosite FP 1.7.
Screening CCC(=O)N1CCCCN2[C@H](CO)[C@@H](c3ccc(C#Cc4ccccc4F)cc3)[C@@H]2C1 returned IDE exosite FP -5.8*.
Screening O=C(C1CCC1)N1CC(=O)N2[C@@H](CO)[C@H](c3ccc(-c4cccnc4)cc3)[C@@H]2C1 returned IDE exosite FP 1.1.
`O=C(c1ccccc1)N1CC(=O)N2[C@H](CO)[C@H](c3ccc(/C=C/c4ccccc4)cc3)[C@H]2C1` gave IDE exosite FP -8.4*.
`N#C[C@H]1[C@@H](c2ccccc2C2=CCCCC2)[C@@H](CO)N1C(=O)NC1CCCC1` gave IDE exosite FP 2.4.
Screening COc1ccc2c3c([nH]c2c1)[C@H](CO)N(CC1CC1)CC31CCN(S(=O)(=O)c2cccc(F)c2)CC1 returned IDE exosite FP -0.52.
